Assay results as given in PubChem BioAssay AID1159580 (chemical genetic matrix, 2015).
“And” between values parts separate entries of the source, which are not always exact repeats. Equal entries are not always repeated. Hit rate of the full screen: of about 5,500 compounds, about 2,000 (36%) were called active. About 18% were inconclusive and are not listed. Cut-off read from the data, not from the text of the source: active = normalized growth mostly below about 0.91 (no sharp cut-off); inconclusive = no clear call, values can overlap the other calls; inactive = mostly above about 0.92. This is one part of the list.

Experiment: chemical genetic growth profiling, strain panel (AID 1159580);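 note: tested at 20 µM; growth read once vehicle control cultures reached saturation at 30 °C; 1 = growth at the plate median or of vehicle wells; lower values mean less growth of the strain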
Details: S. cerevisiae deletion strains, growth OD

Measured: normalized growth

COc1cc(NC(C)CCCN)c2ncccc2c1 (configuration not stated)
active: locus YER155C, strain BEM2 (second series), active compounds read low 0.859
inactive: locus YAL013W, strain DEP1, active compounds read low 1 | locus YAL021C, strain ccr4, active compounds read low 0.972 | locus YAL026C, strain drs2, active compounds read low 1.02 | locus YAL030W, strain snc1, active compounds read low 0.999 | locus YBL061C, strain skt5, active compounds read low 1 | locus YBR009C, strain hhf1, active compounds read low 1.07 | locus YBR021W, strain FUR4, active compounds read low 0.988 | locus YBR023C, strain chs3, active compounds read low 1.02 | locus YBR171W, strain sec66, active compounds read low 1.01 | locus YBR229C, strain ROT2, active compounds read low 1 | locus YBR231C, strain swc5, active compounds read low 0.984 | locus YBR279W, strain paf1, active compounds read low 1.01 | locus YCL011C, strain gbp2, active compounds read low 1.01 | locus YCL016C, strain dcc1, active compounds read low 1.02 | locus YCL029C, strain bik1, active compounds read low 1.02 | locus YCL061C, strain MRC1, active compounds read low 1 | locus YCL069W, strain vba3, active compounds read low 1.01 | locus YCR088W, strain abp1, active compounds read low 1 | locus YDL005C, strain med2, active compounds read low 1 | locus YDL035C, strain GPR1, active compounds read low 1 | locus YDL040C, strain nat1, active compounds read low 1 | locus YDL074C, strain BRE1, active compounds read low 1.01 | locus YDL101C, strain DUN1, active compounds read low 1.02 | locus YDL134C, strain PPH21, active compounds read low 1.01 | locus YDL185W, strain tfp1, active compounds read low 1.01 | locus YDL192W, strain arf1, active compounds read low 1.01 | locus YDR001C, strain nth1, active compounds read low 1.01 | locus YDR069C, strain doa4, active compounds read low 0.977 | locus YDR101C, strain arx1, active compounds read low 1 | locus YDR137W, strain rgp1, active compounds read low 1.03 | locus YDR150W, strain NUM1, active compounds read low 1.01 | locus YDR159W, strain sac3, active compounds read low 0.993 | locus YDR162C, strain NBP2, active compounds read low 1.01 | locus YDR195W, strain ref2 0.99 | locus YDR297W, strain sur2, active compounds read low 1 | locus YDR318W, strain mcm21, active compounds read low 1 | locus YDR334W, strain swr1, active compounds read low 1.01 | locus YDR335W, strain msn5, active compounds read low 1 | locus YDR388W, active compounds read low 1.02 | locus YDR392W, strain spt3, active compounds read low 0.875 | locus YDR502C, strain sam2, active compounds read low 1 | locus YEL003W, strain gim4, active compounds read low 1.01 | locus YEL037C, strain rad23, active compounds read low 1.02 | locus YEL061C, strain CIN8 (second series), active compounds read low 1 | locus YEL061C, strain CIN8, active compounds read low 1 | locus YER015W, strain faa2, active compounds read low 0.989 | locus YER016W, strain bim1, active compounds read low 0.995 | locus YER110C, active compounds read low 1.01 | locus YER111C, strain swi4, active compounds read low 1.01 | locus YER155C, strain BEM2, active compounds read low 0.999 | locus YER167W, strain BCK2, active compounds read low 1.01 | locus YFR010W, strain ubp6, active compounds read low 1.01 | locus YGL078C, strain dbp3, active compounds read low 1.01 | locus YGL086W, strain mad1, active compounds read low 0.981 | locus YGL167C, strain pmr1, active compounds read low 1.01 | locus YGL173C, strain kem1, active compounds read low 1.02 | locus YGL227W, strain vid30, active compounds read low 0.999 | locus YGL240W, strain doc1, active compounds read low 0.985 | locus YGL248W, strain PDE1, active compounds read low 1.01 | locus YGL253W, strain hxk2, active compounds read low 1.03 | locus YGR078C, strain PAC10, active compounds read low 1.02 | locus YGR135W, strain pre9, active compounds read low 0.991 | locus YGR229C, strain SMI1, active compounds read low 1.01 | locus YGR252W, strain gcn5, active compounds read low 0.961 | locus YHR013C, strain ard1, active compounds read low 1 | locus YHR027C, strain rpn1, active compounds read low 1.03 | locus YHR030C, strain SLT2, active compounds read low 1.01 and 1.05 | locus YHR079C, strain IRE1 (second series), active compounds read low 1.01 | locus YHR079C, strain IRE1, active compounds read low 1.05 | locus YHR094C, strain hxt1, active compounds read low 1.01 | locus YHR129C, strain ARP1, active compounds read low 1 | locus YHR142W, strain chs7, active compounds read low 1.05 | locus YHR200W, strain rpn10, active compounds read low 1 | locus YIL066C, strain RNR3, active compounds read low 1.01 | locus YIL073C, strain SPO22, active compounds read low 1.1 | locus YIL125W, strain kgd1, active compounds read low 1.01 | locus YIR030C, strain dcg1, active compounds read low 1.01 | locus YJL092W, strain hpr5, active compounds read low 0.995 | locus YJL095W, strain BCK1 (second series), active compounds read low 1.02 | locus YJL095W, strain BCK1, active compounds read low 1 and 1.03 | locus YJL115W, strain asf1, active compounds read low 1.01 | locus YJL129C, strain trk1, active compounds read low 1.04 | locus YJL134W, strain LCB3, active compounds read low 1 | locus YJL154C, strain vps35, active compounds read low 1 | locus YJL164C, strain tpk1, active compounds read low 1.04 | locus YJL166W, strain qcr8, active compounds read low 0.964 | locus YJL168C, strain set2, active compounds read low 1.01 | locus YJL187C, strain SWE1 (second series), active compounds read low 1.02 | locus YJL187C, strain SWE1, active compounds read low 0.998 | locus YJR043C, strain POL32, active compounds read low 0.995 | locus YJR066W, strain TOR1, active compounds read low 0.977
